The target in assay [1] is Estrogen receptor (Homo sapiens) (UniProt P03372). As to the kind of experiment: qHTS assay for small molecule agonists of estrogen receptor alpha signaling (AID 588514; calls by dose curve;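 note: 0% = vehicle only and 100% = reference agonist; nearly all actives have a fitted effect of over 70% in size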). In a few lines:
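EC50 and efficacy came from Hill fits of beta-lactamase reporter signal (CCF4 dye, 2 h at room temperature) scaled between DMSO and 20 nM 17-beta-estradiol. Agonist mode: HEK293 ER-alpha-UAS-bla cells in charcoal/dextran-stripped serum medium, 18 h compound exposure at 37 C.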
(In general: Quantitative high-throughput screening tests each substance at several concentrations.)

Assay [2] in a line: qHTS assay for small molecule antagonists of peroxisome proliferator-activated receptor delta signaling (AID 588535; active = well fitted inhibition curve with a large enough effect in the signal ratio, with a control signal flat, not every such curve was filed as active; the % refers to the signal ratio;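 for max response: cells co-treated with a PPAR-delta agonist as stimulator during compound exposure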). The note with it: HEK293T PPARd-UAS-bla, beta-lactamase FRET ratio, 18 h; 460 nm channel. In a few lines:
(§1)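 Inhibition of PPAR-delta response element-driven beta-lactamase expression is measured in HEK293T cells exposed to a compound titration series for 18 hrs at 37 C. Half-maximal inhibition comes from Hill equation fitting.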

Assay [3] concerns the target Peroxisome proliferator-activated receptor delta (Homo sapiens) (UniProt Q03181). The assay is described as above. The gist of the method:
as §1

Assay [4] addresses Peroxisome proliferator-activated receptor gamma (Homo sapiens) (UniProt P37231). As to the kind of experiment: qHTS assay for small molecule agonists of peroxisome proliferator-activated receptor gamma signaling (AID 588536; active = well fitted curve in the direction sought with a large enough effect in the signal ratio, with a control signal flat, not every such curve was filed as active; the % refers to the signal ratio;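 note: 0% = DMSO basal wells and 100% = rosiglitazone at 2 µM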). In a few lines:
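Cells were plated and held 6–6.5 h at 37 C, then compounds were added as a titration series. After a further 16 h, CCF4 dye was loaded for 2 h at room temperature and emission at 460/530 nm recorded.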

The target of assay [5] is Vitamin D3 receptor (Homo sapiens) (UniProt P11473). The experiment in a line: qHTS assay for small molecule antagonists of vitamin D receptor signaling (AID 588541; calls by dose curve;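 note: receptor activated by calcitriol during compound treatment; series mostly up to about 77 µM; % is set by controls: 0 for no effect and ±100 for the full control effect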). The gist of the method: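 VDR-UAS-bla HEK293T cells (2000/well, 2% charcoal-stripped FBS) were treated with titrated compounds plus 1-alpha,25-dihydroxyvitamin D3 (50 nM or 3 nM final) for 16 h at 37 C. CCF4 beta-lactamase fluorescence was read; Hill fits gave IC50.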
Sequence of Vitamin D3 receptor (Homo sapiens) (P11473 whole entry, looked up): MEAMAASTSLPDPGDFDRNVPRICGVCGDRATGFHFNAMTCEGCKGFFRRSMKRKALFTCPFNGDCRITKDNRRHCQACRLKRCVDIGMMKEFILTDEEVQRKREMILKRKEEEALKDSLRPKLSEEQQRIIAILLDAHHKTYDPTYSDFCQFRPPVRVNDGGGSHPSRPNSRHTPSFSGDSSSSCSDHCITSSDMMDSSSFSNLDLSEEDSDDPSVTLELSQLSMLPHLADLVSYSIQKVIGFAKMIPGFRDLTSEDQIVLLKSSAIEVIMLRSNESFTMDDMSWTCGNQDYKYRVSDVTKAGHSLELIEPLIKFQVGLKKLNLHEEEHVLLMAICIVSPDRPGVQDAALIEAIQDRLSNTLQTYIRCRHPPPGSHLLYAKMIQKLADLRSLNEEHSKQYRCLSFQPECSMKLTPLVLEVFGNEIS

Assay [6] is described as follows: qHTS assay for small molecule agonists of retinoid X receptor alpha signaling (AID 588544; calls by dose curve;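 for activation: 0% = DMSO basal wells and 100% = reference agonist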). The note with it: HEK293T RXRa-UAS-bla, beta-lactamase reporter, 18 h; 530 nm emission.
For assay [7], the target named is Retinoic acid receptor RXR-alpha (Homo sapiens) (UniProt P19793). The assay is described as above.
Sequence of Retinoic acid receptor RXR-alpha (Homo sapiens) (P19793 whole entry, looked up): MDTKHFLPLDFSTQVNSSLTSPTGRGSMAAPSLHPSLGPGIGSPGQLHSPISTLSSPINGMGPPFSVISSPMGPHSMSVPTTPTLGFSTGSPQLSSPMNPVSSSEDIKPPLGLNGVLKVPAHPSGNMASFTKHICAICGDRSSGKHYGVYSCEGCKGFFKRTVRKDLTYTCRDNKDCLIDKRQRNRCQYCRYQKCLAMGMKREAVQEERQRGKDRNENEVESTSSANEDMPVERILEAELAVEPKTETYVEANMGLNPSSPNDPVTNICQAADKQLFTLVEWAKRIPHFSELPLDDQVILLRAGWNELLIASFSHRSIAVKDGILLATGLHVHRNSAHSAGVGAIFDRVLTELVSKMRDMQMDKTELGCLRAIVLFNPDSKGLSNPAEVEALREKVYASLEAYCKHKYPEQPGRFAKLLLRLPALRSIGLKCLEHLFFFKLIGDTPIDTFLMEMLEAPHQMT
Assay [8] in a line: qHTS assay for small molecule antagonists of retinoid X receptor alpha signaling (AID 588546; active = well fitted inhibition curve with a large enough effect in the signal ratio, with a control signal flat, not every such curve was filed as active; the % refers to the signal ratio;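 note: cells stimulated with 9-cis-retinoic acid as agonist; % is set by controls: 0 for no effect and ±100 for the full control effect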). The settings on record: HEK293T RXRa-UAS-bla, beta-lactamase ratio, antagonist mode; measured here: W530 green channel, cytotoxicity proxy. The gist of the method: (§2)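 Beta-lactamase reporter inhibition, read as CCF4 fluorescence ratio (ex 405, em 460/530 nm) after 2 h at RT. HEK293T UAS-bla cells, 2500/well, were stimulated with 9-cis-RA at 500 or 100 nM final alongside test compound for 18 h at 37 C.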

Assay [9] concerns the target Retinoic acid receptor RXR-alpha (Homo sapiens) (UniProt P19793). Described as above. The note with it: HEK293T RXRa-UAS-bla, beta-lactamase ratio, antagonist mode. The gist of the method: as §2
Assay [10] is described as follows: qHTS assay for small molecule activators of the p53 signaling pathway (AID 651743; active = well fitted activation curve with a large enough effect in the signal ratio, not every such curve was filed as active; the % refers to the signal ratio; note: series mostly up to about 92 µM; % of control where 0% means no effect). The settings on record: HCT-116 p53RE-bla, beta-lactamase FRET ratio, 16 h; activation: stronger effect = higher value. In a few lines: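 Agonist-mode quantitative HTS in HCT-116 cells carrying a p53-response-element beta-lactamase reporter; 16 h compound treatment at 37 C, then FRET substrate loading for 2 h at room temperature and fluorescence read.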

Assay [11] can be described thus: qHTS assay for environmental chemicals that activate the Aryl hydrocarbon Receptor (AhR) signaling pathway (AID 651777). Note: % of control where 0% means no effect; nearly all actives have a fitted effect of over 15% in size. The settings on record: 1A2-DRE human hepatoma cells, luciferase, 24 h; activation: stronger effect = higher value. In a few lines:
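Human hepatoma 1A2-DRE cells, stably carrying a dioxin response element and CYP1A2 promoter driving luciferase, were exposed to compounds for 24 hr at 37 C and 5% CO2. Luciferase signal was then read after 30 min One-Glo at room temperature.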

In assay [12] the target is Peroxisome proliferator-activated receptor alpha (Homo sapiens) (UniProt Q07869). As to the kind of experiment: qHTS assay for small molecule agonists of the peroxisome proliferator-activated receptor alpha (PPARalpha) signaling pathway (AID 651778). Note: % of control where 0% means no effect. The note with it: PathHunter PPARalpha complementation, chemiluminescence, 6 h; max response: stronger effect = higher value. The gist of the method:
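Cells plated at 2,000/well and held overnight at 37 C, 5% CO2, then compound added by pin tool for 6 hr; after PathHunter detection reagent and 60 min at room temperature, chemiluminescence from enzyme complementation was read.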

The nature of assay [13]: qHTS assay for small molecule agonists of the antioxidant response element (ARE) signaling pathway measured by Nrf2-dependant transcriptional activity (AID 720636; active = well fitted curve in the direction sought with a large enough effect in the repeat runs; an effect the other way counts as inactive or inconclusive; note: % of control where 0% means no effect). In a few lines: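 ARE-luc HepG2 cells carrying an Nrf2-responsive luciferase reporter were plated in medium with 1% dialyzed FBS, left 6 hr at 37 C to attach, then exposed to compound for 16 hr. Luciferase luminescence was read after ONE-Glo addition.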

The nature of assay [14]: qHTS assay for small molecule agonists of the antioxidant response element (ARE) signaling pathway measured by Nrf2-dependant transcriptional activity - cell viability counter screen (AID 720653; active = well fitted curve in the direction sought with a large enough effect in the repeat runs; an effect the other way counts as inactive or inconclusive; note: % is set by controls: 0 for no effect and ±100 for the full control effect). The settings on record: ARE-bla HepG2 viability, CellTiter-Glo ATP luminescence, 16 h; max response: stronger effect = lower value. In a few lines: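 ARE-bla HepG2 cells (2,000/well) rested 5 hrs at 37C/5% CO2, then exposed to compounds in DMSO for 16 hrs. Viability was read in the same wells as intracellular ATP by luminescence, 30 min at room temperature after reagent addition.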

Assay [15] is described as follows: qHTS assay for cell viability of HEK293 cells (AID 743288). Note: % is set by controls: 0 for no effect and ±100 for the full control effect; nearly all actives have a fitted effect of over 50% in size. The settings on record: ATP luminescence (CellTiter-Glo), 18 h; max response: stronger effect = lower value. In a few lines: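 HEK293, 18 h, 37 C, ATP luminescence. Cells at 2,000/well were allowed at least 5 h to settle before dosing; CellTiter-Glo developed 30 min at RT.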
Assay [16] is described as follows: qHTS assay for cell viability of the p53RE-bla HCT-116 cell line (AID 743292). Note: nearly all actives have a fitted effect of over 55% in size. Note: potency is the fitted concentration of half-maximal effect. The gist of the method: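 CellSensor p53RE-bla HCT-116 cells, 4,000/well, preincubated 5 h at 37 C, then exposed to compounds in DMSO for 16 h at 37 C. Viability read as CellTiter-Glo luminescence (intracellular ATP) after 30 min at room temperature.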
Assay [17] concerns the target Nuclear receptor subfamily 1 group I member 2 (Rattus norvegicus) (UniProt Q9R1A7). The experiment in a line: qHTS assay for small molecule activators of the rat pregnane X receptor (rPXR) signaling pathway (AID 651751; call rule not given here; note: 0% is about no effect). The settings on record: rPXR reporter cells, luciferase (One-Glo), 24 h.
Assay [18] in a line: qHTS assay for small molecule activators of the human pregnane X receptor (PXR) signaling pathway (AID 720659; call rule not given here; note: 0% is about no effect).
Assay [19] has as its target Thyroid hormone receptor beta (Homo sapiens) (UniProt P10828). The experiment in a line: qHTS assay for small molecule agonists of thyroid hormone receptor beta signaling (AID 588545; calls by dose curve;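 note: 0% = DMSO only and 100% = 10 nM T3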). In a few lines: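 TR-UAS-bla GripTite HEK 293 cells (2500/well, medium with 2% charcoal/dextran FBS) were treated in agonist mode for 18 h at 37 C, titrated. Beta-lactamase was read by CCF4 ratio after 2 h; normalized to 10 nM T3 (100%) and DMSO, Hill-fitted for EC50 and efficacy.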

Assay [20] has the same target. As to the kind of experiment: qHTS assay for small molecule antagonists of thyroid hormone receptor beta signaling (AID 588547; active = well fitted inhibition curve with a large enough effect in the signal ratio, with a control signal flat, not every such curve was filed as active; the % refers to the signal ratio;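 note: cells stimulated with 0.4 nM T3 agonist during compound exposure; series mostly up to about 77 µM; % is set by controls: 0 for no effect and ±100 for the full control effect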). The settings on record: TR-UAS-bla HEK293, beta-lactamase ratio, antagonist mode, 18 h. In a few lines: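 TR-UAS-bla GripTite HEK293 cells in 2% charcoal/dextran FBS medium were preincubated 4 h at 37 C, given compound (0.59 nM to 92 uM) plus 0.4 nM T3 (final) for 18 h, then CCF4 for 2 h at RT; Hill fit gave IC50.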

Molecules are shown by their SMILES. Records with an inconclusive call do not appear. Active and inactive are the calls of the source. Unless noted, calls come from the whole dose curve; as a rule, active = well fitted curve in the direction sought with a large enough effect; inconclusive = small, poorly fitted or top-dose-only effect, or another doubt; inactive = no such curve, though single readings can be large; an effect the other way counts as inactive or inconclusive.

Sequence of Peroxisome proliferator-activated receptor delta (Homo sapiens) (Q03181 whole entry, looked up): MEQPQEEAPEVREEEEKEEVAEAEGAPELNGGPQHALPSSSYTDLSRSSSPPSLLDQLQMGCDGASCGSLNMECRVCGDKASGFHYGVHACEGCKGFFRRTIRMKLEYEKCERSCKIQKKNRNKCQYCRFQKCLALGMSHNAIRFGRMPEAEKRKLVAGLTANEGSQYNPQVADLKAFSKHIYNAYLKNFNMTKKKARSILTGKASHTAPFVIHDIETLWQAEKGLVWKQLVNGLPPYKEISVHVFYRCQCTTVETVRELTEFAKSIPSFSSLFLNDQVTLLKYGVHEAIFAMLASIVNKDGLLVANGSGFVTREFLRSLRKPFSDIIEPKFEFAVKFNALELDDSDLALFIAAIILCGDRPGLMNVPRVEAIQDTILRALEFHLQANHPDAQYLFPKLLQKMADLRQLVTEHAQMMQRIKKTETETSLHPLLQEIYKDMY
Sequence of Thyroid hormone receptor beta (Homo sapiens) (P10828 whole entry, looked up): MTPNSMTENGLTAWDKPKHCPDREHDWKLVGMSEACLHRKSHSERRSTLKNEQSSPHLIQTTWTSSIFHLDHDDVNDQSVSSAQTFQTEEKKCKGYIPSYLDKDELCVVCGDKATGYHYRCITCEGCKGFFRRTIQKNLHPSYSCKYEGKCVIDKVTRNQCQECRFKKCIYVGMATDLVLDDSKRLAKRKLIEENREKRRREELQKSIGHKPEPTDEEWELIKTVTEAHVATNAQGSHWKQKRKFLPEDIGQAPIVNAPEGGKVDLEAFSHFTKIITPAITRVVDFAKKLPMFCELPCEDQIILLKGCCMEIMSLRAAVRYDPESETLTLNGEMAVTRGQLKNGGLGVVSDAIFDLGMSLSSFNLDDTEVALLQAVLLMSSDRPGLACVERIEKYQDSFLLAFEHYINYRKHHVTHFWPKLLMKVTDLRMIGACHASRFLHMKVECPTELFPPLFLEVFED
Sequence of Nuclear receptor subfamily 1 group I member 2 (Rattus norvegicus) (Q9R1A7 whole entry, looked up): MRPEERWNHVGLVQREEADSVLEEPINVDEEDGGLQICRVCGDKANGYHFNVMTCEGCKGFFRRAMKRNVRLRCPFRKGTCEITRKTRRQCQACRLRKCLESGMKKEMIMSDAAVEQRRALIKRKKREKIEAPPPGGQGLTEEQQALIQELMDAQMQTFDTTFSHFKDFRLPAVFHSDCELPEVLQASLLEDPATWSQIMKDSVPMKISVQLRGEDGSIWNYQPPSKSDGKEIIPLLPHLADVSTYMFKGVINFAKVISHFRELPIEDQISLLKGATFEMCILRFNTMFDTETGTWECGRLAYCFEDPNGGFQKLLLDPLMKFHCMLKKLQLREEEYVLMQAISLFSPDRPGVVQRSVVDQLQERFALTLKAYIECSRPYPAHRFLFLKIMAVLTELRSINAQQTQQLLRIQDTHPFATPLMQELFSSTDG
Sequence of Peroxisome proliferator-activated receptor gamma (Homo sapiens) (P37231 whole entry, looked up): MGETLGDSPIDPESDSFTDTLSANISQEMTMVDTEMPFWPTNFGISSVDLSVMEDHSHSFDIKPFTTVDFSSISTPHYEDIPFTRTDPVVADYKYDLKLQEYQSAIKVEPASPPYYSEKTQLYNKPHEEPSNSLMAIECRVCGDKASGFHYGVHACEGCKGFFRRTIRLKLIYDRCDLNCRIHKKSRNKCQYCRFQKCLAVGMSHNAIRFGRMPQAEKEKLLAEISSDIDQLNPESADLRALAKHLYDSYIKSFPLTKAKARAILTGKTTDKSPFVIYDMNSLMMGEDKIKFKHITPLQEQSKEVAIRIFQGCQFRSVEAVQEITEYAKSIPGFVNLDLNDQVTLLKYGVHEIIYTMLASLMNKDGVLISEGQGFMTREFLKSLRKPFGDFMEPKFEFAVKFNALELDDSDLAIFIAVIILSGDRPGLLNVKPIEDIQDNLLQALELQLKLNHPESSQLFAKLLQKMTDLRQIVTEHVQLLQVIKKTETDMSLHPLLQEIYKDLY
Sequence of Peroxisome proliferator-activated receptor alpha (Homo sapiens) (Q07869 whole entry, looked up): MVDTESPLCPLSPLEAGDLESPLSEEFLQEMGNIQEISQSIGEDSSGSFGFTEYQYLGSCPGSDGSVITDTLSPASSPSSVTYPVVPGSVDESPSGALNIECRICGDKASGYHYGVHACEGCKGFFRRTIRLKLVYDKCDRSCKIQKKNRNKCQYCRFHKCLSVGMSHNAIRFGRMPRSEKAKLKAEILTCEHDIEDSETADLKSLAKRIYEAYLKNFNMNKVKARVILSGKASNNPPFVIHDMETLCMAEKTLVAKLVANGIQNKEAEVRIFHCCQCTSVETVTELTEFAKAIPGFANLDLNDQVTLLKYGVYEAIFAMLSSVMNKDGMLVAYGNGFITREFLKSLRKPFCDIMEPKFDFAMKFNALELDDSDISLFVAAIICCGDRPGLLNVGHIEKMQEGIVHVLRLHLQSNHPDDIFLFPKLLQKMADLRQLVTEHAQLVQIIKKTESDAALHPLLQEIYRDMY
Sequence of Estrogen receptor (Homo sapiens) (P03372 whole entry, looked up): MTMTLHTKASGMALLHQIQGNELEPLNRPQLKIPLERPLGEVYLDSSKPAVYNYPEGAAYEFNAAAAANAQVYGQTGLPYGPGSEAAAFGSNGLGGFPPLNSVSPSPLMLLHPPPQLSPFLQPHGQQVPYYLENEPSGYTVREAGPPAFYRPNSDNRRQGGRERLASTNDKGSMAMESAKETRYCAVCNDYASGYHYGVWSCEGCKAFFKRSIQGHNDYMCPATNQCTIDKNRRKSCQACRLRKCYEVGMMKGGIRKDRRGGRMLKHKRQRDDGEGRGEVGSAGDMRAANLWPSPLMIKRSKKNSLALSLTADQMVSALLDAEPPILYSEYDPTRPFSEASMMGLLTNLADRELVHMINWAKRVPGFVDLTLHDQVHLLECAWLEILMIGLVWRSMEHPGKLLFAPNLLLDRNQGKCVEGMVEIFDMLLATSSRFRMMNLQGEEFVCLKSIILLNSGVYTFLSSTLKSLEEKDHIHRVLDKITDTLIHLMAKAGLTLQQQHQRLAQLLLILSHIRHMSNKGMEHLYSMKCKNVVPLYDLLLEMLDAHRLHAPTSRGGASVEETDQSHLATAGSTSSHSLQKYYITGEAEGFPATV

`C#CCOC(=O)[C@@H](C)Oc1ccc(Oc2ncc(Cl)cc2F)cc1`: the Potency result in [1], in assay [3], in assay [5], in assay [7], in assay [13] and in assay [16] was “inactive” in each case. Also, the max response in assay [2] was 41.4%; in [6] it was -11.8%; in [8], -4.05%; in assay [9] it was -3.03% (inactive); in assay [12], -0.41% (inactive); in assay [14] it was -3.32% (inactive). Also, the values for the max response in assay [15] and in assay [17] were -6.8% (inactive) and -2.33% (inactive), respectively. The compound was called inactive in assay [4] and in assay [18]. The activation was -3.45% (inactive) in assay [10] and -1.36% (inactive) in assay [11].

Take `CCC(=O)OCCc1ccccc1`: the Potency entry in assay [1], in [3], in [5], in assay [19], in assay [13] and in [16] was “inactive” in each case. Also, the max response in assay [2] is 20.5%; in [6] it was -7.14%; in [8], -6.4%; in assay [9], 3.85% (inactive); in [12] it was -0.0633% (inactive); in [14], 0.747% (inactive). The max response in assay [15] was -5.25% (inactive); in assay [17] it was -2.51% (inactive). Moreover, the compound was classed as inactive in [4] and in [18]. The activity change % (negative = inhibition) in assay [20] is -6.7% (inactive). Besides, the activation in assay [10] is -3.48% (inactive); in assay [11] it was 2.12% (inactive).

As for `CC/C=C/CCCCCCCCCCOC(C)=O`, the Potency result in assay [1], in assay [3], in assay [5], in [19], in assay [13] and in [16] was “inactive” in each case. Further, the max response was 25.9% in assay [2]; -22.5% in assay [6]; -1.44% (inactive) in [12]; -0.636% (inactive) in assay [14]; -7.88% (inactive) in [15]; 3.81% (inactive) in [17]. In addition, the compound was classed as inactive in assay [4] and in assay [18]. Further, the activity change % (negative = inhibition) in assay [20] was 4.15% (inactive). Besides, in assay [11], the activation is -0.59% (inactive).

As for `O=C(O)C(c1ccc(Cl)cc1)c1ccc(Cl)cc1`, the Potency entry in [1], in assay [3], in assay [5], in assay [19], in assay [13] and in [16] was “inactive” throughout. Moreover, the max response in assay [2] was -10.8%; in [8], -10.2%; in [9], 12.2% (inactive); in [12], 3.51% (inactive); in assay [14], -12.1% (inactive); in [15], 0.137% (inactive). Further, in [17], the max response is -4.74% (inactive). In addition, in assay [20], the activity change % (negative = inhibition) is -8.17% (inactive). The activation in assay [11] is -0.789% (inactive). Moreover, the compound was classed as inactive in assay [18].

Take `Cl[Si](Cl)(c1ccccc1)c1ccccc1`: the Potency result in assay [1], in assay [3], in [7], in assay [13] and in assay [16] was “inactive” throughout. The max response in assay [2] is 5.91%; in [6], -17.4%; in assay [8], -8.47%; in assay [9], -0.846% (inactive); in assay [12] it was 5.98% (inactive); in [14] it was -10.9% (inactive). For the same compound, in assay [15], the max response is 1.19% (inactive). Besides, in assay [4], the compound was called inactive. The activation in assay [10] is -1.29% (inactive); in assay [11] it was -1.05% (inactive).

In the case of `CCCN(CCC)c1c([N+](=O)[O-])cc(C(F)(F)F)c(N)c1[N+](=O)[O-]`, the Potency entry in [1] and in assay [13] was “inactive” throughout. Moreover, the max response in assay [8] is -8.88%; in assay [14] it was -7.36% (inactive); in assay [15] it was -20.5% (inactive). Also, the activation in assay [11] was 2.99% (inactive). For the same compound, in [16], the Potency was 50.1 µM (active).

The values above are taken from PubChem BioAssay (NCATS).
